Test results taken from PubChem BioAssay (NCATS).
Values joined by “and” are separate entries in the source; they are usually repeats but may differ in a detail not shown here. Equal values may be shown once. Records with an inconclusive call do not appear. Active and inactive are the calls of the source. Unless noted, calls come from the whole dose curve; as a rule, active = well fitted curve in the direction sought with a large enough effect; inconclusive = small, poorly fitted or top-dose-only effect, or another doubt; inactive = no such curve, though single readings can be large; an effect the other way counts as inactive or inconclusive.

What was measured:
[1] = qHTS profiling of the MIPE4 collection as inhibitors of Plasmodium falciparum (HB3) proliferation (AID 743347; call rule not given here;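 note: plate controls were DMSO vehicle wells for no effect and artemisinin wells for full effect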); conditions: P. falciparum HB3 in erythrocytes, SYBR Green DNA, 72 h; at 28.5 µM (top of the series) unless noted
Summary of the method: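 Erythrocytes infected with P. falciparum (0.3% parasitemia, 2.5% hematocrit) incubated with compounds 72 h at 37 C, 5% CO2. Lysis with saponin/Triton buffer containing SYBR Green I, overnight at room temperature in the dark; DNA fluorescence (485/535 nm) normalised to 0.29 uM artemisinin and DMSO.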

[2] = High-throughput drug toxicity screening in the BPDCN cell line Gen2.2 (AID 1224824; call rule not given here;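 note: cells exposed to compounds for 48 h before reading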); conditions: Gen2.2 BPDCN cells; at 45.8 µM (top of the series) unless noted
Summary of the method: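 Gen2.2 cells, 500 per well in phenol red-free RPMI with 10% FBS, exposed to compounds 48 h at 37 C, 5% CO2; viability by CellTiter-Glo luminescence. Percent activity scaled to DMSO (100%) and 9.2 uM bortezomib final (0%).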

[3] = High-throughput drug toxicity screening in the BPDCN cell line Cal-1 (AID 1224825; call rule not given here); conditions: Cal-1 BPDCN cell viability, qHTS; at 45.8 µM (top of the series) unless noted
Summary of the method: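 Cal-1 cells, 500 per well in phenol-red-free RPMI with 10% FBS, exposed to compounds for 48 hours at 37C, 5% CO2. Viability read by CellTiter-Glo luminescence; percent activity normalized to DMSO (100%) and 9.2 uM bortezomib final (0%).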

[4] = qHTS assay for measurement of the activity of small molecule inhibitors on Zika virus induced Caspase-3 activity in human iPSC derived neural progenitor cells (hNPCs) (AID 1224857); note: nearly all actives have a fitted effect of over 65% in size; note: potency is the fitted concentration of half-maximal effect
Summary of the method: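 Values are percent inhibition of virus-induced caspase-3/7 signal, scaled between uninfected cells and ZIKV-infected cells. Infection used 2 FFU/cell for 6 h after 1 h compound exposure.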

[5] = qHTS assay for measurement of the activity of small molecule inhibitors on Zika virus induced Caspase-3 activity in human astrocytoma cells (AID 1224859); note: potency is the fitted concentration of half-maximal effect
Summary of the method: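 Compound added 1 h pre-infection; ZIKV 2 FFU/cell on SNB-19 cells, 6 h, 37 C/5% CO2. Caspase-Glo 3/7 luminescence; values as % inhibition of ZIKV-induced caspase activity.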

[6] = qHTS Screen of the MIPE 4.0 Collection Against Ewings Sarcoma (TC32) (AID 1259256); note: nearly all actives have a fitted effect of over 45% in size; note: potency is the fitted concentration of half-maximal effect
Summary of the method: (§1)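 Log-phase cells in RPMI with 5% FBS attached for 4 h, then received compounds as a titration for 48 h at 37C, 5% CO2. Viability was read by CellTiter-Glo luminescence and normalized to DMSO and no-cell wells.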

[7] = qHTS assay to identify small molecule inhibitors of chordoma cells - UCH-1 (AID 1259355); note: nearly all actives have a fitted effect of over 55% in size; note: potency is the fitted concentration of half-maximal effect
Summary of the method: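 Cells (800/well) were seeded and left overnight at 37 C, 5% CO2, then treated with drugs at 15 concentrations plus a combination mix of auranofin, camptothecin, doxorubicin, rubitecan and topotecan. Viability after 48hr was read by CellTiter-Glo luminescence.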

[8] = qHTS Screen of the MIPE 4.0 Collection Against Ewings Sarcoma (EW8) (AID 1259255); note: nearly all actives have a fitted effect of over 35% in size; note: potency is the fitted concentration of half-maximal effect;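 for viability: 100% = DMSO-treated cells and 0% = medium-only wells without cells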
Summary of the method: as §1

[9] = qHTS Screen of the MIPE 4.0 Collection Against Ewings Sarcoma (RDES) (AID 1259252);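 note: 100% = DMSO-treated cells and 0% = medium-only wells without cells; nearly all actives have a fitted effect of over 35% in size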
Summary of the method: as §1

[10] = qHTS Screen of the MIPE 4.0 Collection Against Ewings Sarcoma (TC71) (AID 1259253); note: potency is the fitted concentration of half-maximal effect; nearly all actives have a fitted effect of over 40% in size
Summary of the method: as §1

| SMILES | growth, % of control [1] | cell viability, % of control (lower = more cytotoxic) [2] | viability (% of control) [3] | Potency [4] | Potency [5] | Potency [6] | Potency [7] | Potency [8] | Potency [9] | Potency [10] |
| --- | --- | --- | --- | --- | --- | --- | --- | --- | --- | --- |
| CC(C)c1ccc2c(c1)c(SC(C)(C)C)c(CC(C)(C)C(=O)O)n2Cc1ccc(Cl)cc1 | 11.8% | 111% | 119% | inactive | inactive | – | – | – | – | – |
| CCN(CCO)CCCC(C)Nc1ccnc2cc(Cl)ccc12 (configuration not stated) | 49.8% | 86.1% | 8.28% | inactive | inactive | 23.5 µM (active) | – | – | – | – |
| Cc1cc(=O)c2c(O)c3c(O)cc(=O)c4c3c3c(cc(O)c1c23)C(C)(C)C=4O | 5.99% | 130% | 94.6% | inactive | inactive | inactive | 6.31 µM (active) | – | – | – |
| COc1cc(C(C)=O)ccc1OCCCN1CCC(c2noc3cc(F)ccc23)CC1 | 54.6% | 69.7% | 52.5% | inactive | inactive | – | – | – | – | – |
| Cc1ccc(C)c(OCCCC(C)(C)C(=O)O)c1 | 3.44% | 120% | 51% | inactive | inactive | – | inactive | – | – | – |
| COC(=O)C1=C(C)NC(C)=C(C(=O)OCCCN2CCC(c3ccccc3)(c3ccccc3)CC2)C1c1cccc([N+](=O)[O-])c1 (configuration not stated) | 102% | 109% | 123% | inactive | inactive | 29.6 µM (active) | – | 18.7 µM (active) | – | – |
| O=C(NC(Cc1cc(=O)[nH]c2ccccc12)C(=O)O)c1ccc(Cl)cc1 (configuration not stated) | 75.3% | 149% | 108% | inactive | inactive | inactive | – | inactive | – | – |
| O=C1c2c(O)cc(O)cc2OC(c2ccc(O)c(O)c2)C1O (configuration not stated) | 99.5% | 155% | 105% | inactive | inactive | – | – | inactive | – | – |
| Cc1cc(=O)oc2cc(O)ccc12 | 105% | 183% | 104% | inactive | inactive | inactive | – | inactive | – | – |
| Cc1cc(O)c2c(c1)C(=O)c1cc(O)cc(O)c1C2=O | 98.6% | 207% | 109% | 9.35 µM (active) and 2.51 µM (active) | 9.35 µM (active) | inactive | – | inactive | – | – |
| O=C1CCc2ccc(OCCCCN3CCN(c4cccc(Cl)c4Cl)CC3)cc2N1 | 62.9% | 498% | 110% | inactive | inactive | – | – | – | – | – |
| O=C(O)c1cn(-c2ccc(F)cc2)c2cc(N3CCNCC3)c(F)cc2c1=O | 208% | 47.7% | 79.5% | inactive | inactive | inactive | inactive | – | – | – |
| Nc1ccn([C@@H]2O[C@H](CO)[C@@H](O)C2O)c(=O)n1 (some centres not stated) | 107% | 225% | 92.2% | inactive | – | inactive | – | inactive | inactive | – |
| CCOC(=O)c1c(C)n(C)c2ccc(O)cc12 | 66.7% | 232% | 87.8% | inactive | – | inactive | – | – | – | – |
| CC1Cc2ccccc2N1NC(=O)c1ccc(Cl)c(S(N)(=O)=O)c1 (configuration not stated) | 48.2% | 106% | 104% | inactive | – | – | – | – | – | 20.9 µM (active) |
